Assay results taken from PubChem BioAssay (EPA / NIEHS).
Records with an inconclusive call do not appear. Activity calls are given as the source filed them. How the source made its calls: active means hit-call score of the fitted dose curve at least 0.9, where 1 is the maximum; inconclusive means response in the unintended direction; inactive means score below 0.9.

Biological target: Oxysterols receptor LXR-alpha (Homo sapiens) (UniProt Q13133)
Assay: ATG_LXRa_TRANS: Attagene TRANS-FACTORIAL HepG2 Assay for human Liver X Receptor alpha (LXRa) (AID 2282980)
Details: HepG2 Attagene TRANS reporter, LXRa transactivation
Protocol: ATG_TRANS is a cell-based, multiplexed-readout assay that uses HepG2, a human liver cell line, with measurements taken at 24 hours after chemical dosing in a 24-well plate.ATG_LXRa_TRANS is one of 30 assay component(s) measured or calculated from the ATG_TRANS assay. It is designed to make measurements of mRNA induction, a form of inducible reporter, as detected with fluorescence intensity signals by Reverse transcription polymerase chain reaction (RT-PCR) and Capillary electrophoresis technology.Data from the assay component ATG_LXRa_TRANS was analyzed into 1 assay endpoint. This assay endpoint, ATG_LXRa_TRANS, was analyzed in the positive analysis fitting direction relative to DMSO as the negative control and baseline of activity. Using a type of inducible reporter, measures of mRNA for gain-of-signal activity can be used to understand the reporter gene at the transcription factor-level as they relate to the gene NR1H3. Furthermore, this assay endpoint can be referred to as a primary readout, because this assay has produced multiple assay endpoints where this one serves a reporter gene function. To generalize the intended target to other relatable targets, this assay endpoint is annotated to the nuclear receptor intended target family, where the subfamily is non-steroidal.
Human liver HepG2 cells are transiently transfected with multiple reporter transcription units (MRTUs) in 6-well plates using FuGene 6 reagent (Roche; 3 ml FuGene/1 mg DNA). The MRTU constructs are regulated by a cis-regulating element (promoter). […] A major difference between the CIS and TRANS system is that in CIS activities of endogenous TFs are measured, whereas the TRANS assay evaluates changes in activities of exogenous, chimeric NR-Gal4 proteins. […] At the end of 24 hour incubation, total RNA was isolated using TriZol reagent (Invitrogen). The isolated RNA is then reverse-transcribed using oligo(dT) primer and Mo-MLV reverse transcriptase (Invitrogen) with DNAse I (Ambion) treatment for 30 min. The one-tenth of the produced cDNA was amplified by PCR using Taq DNA polymerase (Invitrogen) and two reporter sequence-specific primers. The PCR products were fluorescently labeled by primer extension with 6-arboxyfluorescein (6-FAM) 5'-labeled reporter sequence-specific primer (2 min at 95 C, 20 s at 68 C and 10 min at 72 C) and these products were digested with 5U of HpaI (New England Biolabs) for 2h at 37 C. The fragments were purified using Qiaquick PCR columns (Qiagen), analyzed on an ABI 3130xL genetic analyzer (Applied Biosystems) with peak positions identified by using a set of X-rhodamine (ROX)-labeled MapMarker1000 molecular weight standards (BioVentures). The raw capillary electrophoresis data was processed using Attagraph software (Attagene).

Sequence of Oxysterols receptor LXR-alpha (Homo sapiens) (Q13133 whole entry, looked up): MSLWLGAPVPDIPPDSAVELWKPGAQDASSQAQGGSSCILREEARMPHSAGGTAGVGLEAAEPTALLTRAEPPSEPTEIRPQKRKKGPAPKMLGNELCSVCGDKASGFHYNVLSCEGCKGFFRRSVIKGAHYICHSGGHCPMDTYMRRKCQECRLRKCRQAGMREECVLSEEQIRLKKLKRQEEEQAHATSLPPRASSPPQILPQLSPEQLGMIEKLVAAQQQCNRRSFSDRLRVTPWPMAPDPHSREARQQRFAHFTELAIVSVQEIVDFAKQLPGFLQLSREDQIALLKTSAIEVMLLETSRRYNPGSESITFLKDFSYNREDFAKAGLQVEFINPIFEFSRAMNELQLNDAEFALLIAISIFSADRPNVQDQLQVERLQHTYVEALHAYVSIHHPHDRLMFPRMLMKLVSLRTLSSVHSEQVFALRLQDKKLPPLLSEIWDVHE

SMILES	outcome	AC50
CCOc1nc(F)cc2nc(S(=O)(=O)Nc3c(Cl)cccc3Cl)nn12	inactive	
CC(C)N1C(=O)c2ccccc2NS1(=O)=O		50 µM (active)
O=c1n(Cl)c(=O)n(Cl)c(=O)n1Cl	inactive	
COP(=S)(OC)Oc1ccc([N+](=O)[O-])c(C)c1	inactive	
CCCN(CC)CC1COC2(CCC(C(C)(C)C)CC2)O1 (stereo not given)	inactive	
CCNP(=S)(OC)O/C(C)=C/C(=O)OC(C)C (stereo not given)	inactive	
Cn1c(-c2ccccc2)cc(-c2ccccc2)[n+]1C	inactive	
CNC(=O)Oc1cccc2ccccc12	inactive	
CC(C)(C)C(=O)C(Oc1ccc(Cl)cc1)n1cncn1 (stereo not given)	inactive	
CN/C(=N\[N+](=O)[O-])NCc1cnc(Cl)s1	inactive	
CCOC(=O)C(C)OC(=O)c1cc(Oc2ccc(C(F)(F)F)cc2Cl)ccc1[N+](=O)[O-] (stereo not given)	inactive	
CNC(=O)N(C)c1nnc(C(C)(C)C)s1	inactive	
N#CN=C1SCCN1Cc1ccc(Cl)nc1	inactive	
Cc1cnc(C2=NC(C)(C(C)C)C(=O)N2)c(C(=O)O)c1 (stereo not given)	inactive	
COP(=O)(OC)O/C(C)=C/C(=O)N(C)C	inactive	
Clc1cccc(C(Cl)(Cl)Cl)n1	inactive	
CC(C)Oc1cccc(NC(=O)c2ccccc2C(F)(F)F)c1	inactive	
CS(=O)(=O)c1ccc(C(=O)C2C(=O)CCCC2=O)c([N+](=O)[O-])c1	inactive	
O=C1C2CC=CCC2C(=O)N1SC(Cl)(Cl)Cl (stereo not given)	inactive	
CC(C)NC(=O)N1CC(=O)N(c2cc(Cl)cc(Cl)c2)C1=O	inactive	

SMILES	outcome	AC50
CC(C)Nc1nc(Cl)nc(NC(C)C)n1	inactive	
COC(=O)NC(=S)Nc1ccccc1NC(=S)NC(=O)OC	inactive	
CN=C=S	inactive	
N#Cc1c(Cl)cccc1Cl	inactive	
CCOP(=O)(OCC)Oc1nc(Cl)c(Cl)cc1Cl	inactive	
CO/N=C(/C1=NOCCO1)c1ccccc1Oc1ncnc(Oc2ccccc2Cl)c1F	inactive	
CCOP(=S)(OCC)Oc1nc(Cl)n(C(C)C)n1		14.9 µM (active)
O=P(O)(O)CCCl	inactive	
CCCCOCN(C(=O)CCl)c1c(CC)cccc1CC	inactive	
CC(C)=CC1C(C(=O)OCc2coc(Cc3ccccc3)c2)C1(C)C (stereo not given)	inactive	
CC1(C)CCC(=Cc2ccc(Cl)cc2)C1(O)Cn1cncn1 (stereo not given)	inactive	
COP(=S)(OC)SCn1nnc2ccccc2c1=O	inactive	
COC(=O)c1c(C(F)F)nc(C(F)(F)F)c(C2=NCCS2)c1CC(C)C	inactive	
CCN(CC)C(=O)C(C)Oc1cccc2ccccc12 (stereo not given)	inactive	
CC1(C)CON(Cc2ccccc2Cl)C1=O	inactive	
COc1cc(OC)nc(NC(=O)NS(=O)(=O)c2ncccc2OCC(F)(F)F)n1	inactive	
COc1cc(Cl)c(OC)cc1Cl	inactive	
CCOc1nc(C(Cl)(Cl)Cl)ns1	inactive	
CCSC(=O)N1CCCCCC1	inactive	
CCCC(=NOCC)C1=C(O)CC(CC(C)SCC)CC1=O (stereo not given)	inactive	
